# Laboratory results reported in PubChem BioAssay (NCATS).
# Values without a mark were called inactive. Unless noted, the rule behind the calls is not given here.
# Key:
# [1] = tested on: HIV-1 nucleocapsid protein NCp7 (binding to TG oligonucleotide); assay: HIV Nucleocapsid (AID 346); settings: HIV-1 NC / fluorescein-TGTGTGTG probe, fluorescence polarization;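 note: potency is for inhibitors that block NC binding and lower polarization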
# Outline: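 Inhibition of nucleocapsid binding to single-stranded 5'-TGTGTGTG probe (10 nM) was measured by fluorescence polarization after 1 hr at room temperature with 100 nM protein under high-salt, zinc-containing, reducing conditions.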
# [2] = target: Lysosomal acid glucosylceramidase (Homo sapiens) (UniProt P04062); assay: Glucocerebrosidase-p2 (AID 348; in the data active = potency below about 10 µM); settings: purified GBA, blue fluorogenic substrate, 40 min
# Outline: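 Normal human glucocerebrosidase (0.2 nM) with blue fluorogenic substrate (80 uM final) in citrate/phosphate pH 5.9 with 10mM sodium taurocholate, 0.01% tween-20; 40 min RT, NaOH/glycine stop; fluorescence Ex 365/Em 440; AC50 from a titration from 0.6 nM upwards.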
# Potency is the fitted concentration of half-maximal effect.
# Chain of Lysosomal acid glucosylceramidase (Homo sapiens) (P04062 whole entry, looked up): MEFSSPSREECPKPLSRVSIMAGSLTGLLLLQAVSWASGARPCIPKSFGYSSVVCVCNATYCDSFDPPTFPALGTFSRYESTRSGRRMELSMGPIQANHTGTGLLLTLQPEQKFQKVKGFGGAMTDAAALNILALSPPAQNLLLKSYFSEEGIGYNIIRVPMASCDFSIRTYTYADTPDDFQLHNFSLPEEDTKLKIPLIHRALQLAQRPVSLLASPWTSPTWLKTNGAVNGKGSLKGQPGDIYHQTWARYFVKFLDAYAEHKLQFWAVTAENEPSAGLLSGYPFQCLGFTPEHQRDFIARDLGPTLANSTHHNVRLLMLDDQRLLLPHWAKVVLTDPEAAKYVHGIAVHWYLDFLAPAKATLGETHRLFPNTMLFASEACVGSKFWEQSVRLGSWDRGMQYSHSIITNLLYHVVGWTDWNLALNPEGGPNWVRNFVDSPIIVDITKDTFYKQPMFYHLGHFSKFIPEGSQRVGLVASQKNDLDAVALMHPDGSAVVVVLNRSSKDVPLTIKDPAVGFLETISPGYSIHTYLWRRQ
compound,measurement,setting,value
N#Cc1ccc(CN2CC[C@@]3(CCCNC3)C2)cc1,Potency,[1],> 20 µM
same,Potency,[2],> 11.4 µM
